According to PubChem BioAssay (Tox21):
Inconclusive results are not listed. Activity calls are given as the source filed them. Unless noted, calls follow the shape of the dose curve; as a rule, active = well fitted curve in the direction sought with a large enough effect in the repeat runs; inconclusive = weak or mixed curves; inactive = no such curve, though single readings can be large; an effect the other way counts as inactive or inconclusive.

How the values were obtained:
[1] = qHTS assay to identify small molecule antagonists of the estrogen related receptor (ERR) signaling pathway from Tox21 library - cell viability counter screen (AID 1224834); also: nearly all actives have a fitted effect of over 30% in size
Summary of the method: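 In this quantitative HTS format, ERR cells receive compounds in DMSO and are incubated for 17.5 h at 37 C. Live-cell protease activity is then detected with CellTiter-Fluor.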

[2] = target: Luciferin 4-monooxygenase (Photinus pyralis) (UniProt P08659); assay: qHTS assay to identify small molecule inhibitors of firefly luciferase (AID 1224835); also: nearly all actives have a fitted effect of over 25% in size
Summary of the method: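 Inhibition of purified Photinus luciferase is measured by luminescence. Substrate levels (D-luciferin, ATP) sit at their KM values. Each compound is tested in a concentration series.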

[3] = qHTS assay to identify small molecule agonists of the constitutive androstane receptor (CAR) signaling pathway - cell viability counter screen (AID 1224836); also: nearly all actives have a fitted effect of over 45% in size
Summary of the method: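 Fluorescence from CellTiter-Fluor indicates live cells after 23 h exposure. The human hepatoma line expresses hCAR and a CYP2B6-2.2kb reporter. Incubation medium contains 0.75 uM PK11195 (final).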

[4] = qHTS assay to identify small molecule antagonists of the constitutive androstane receptor (CAR) signaling pathway - cell viability counter screen (AID 1224837); also: nearly all actives have a fitted effect of over 45% in size
Summary of the method: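 In quantitative HTS format, compounds at 15 concentrations were applied to HepG2 cells double-transfected with hCAR and CYP2B6-2.2kb under 50 nM CITCO stimulation; live-cell protease activity was read after 23 hr via CellTiter-Fluor.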

[5] = target: Nuclear receptor subfamily 1 group I member 3 (Homo sapiens) (UniProt Q14994); assay: qHTS assay to identify small molecule antagonists of the constitutive androstane receptor (CAR) signaling pathway (AID 1224838); also: nearly all actives have a fitted effect of over 40% in size
Summary of the method: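 CITCO-stimulated (50 nM final) HepG2 cells stably transfected with hCAR and CYP2B6-2.2kb luciferase were exposed to compounds at 15 concentrations for 24 h at 37 C/5% CO2. A luciferase reagent was added and luminescence recorded after 30 min.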

[6] = target: Nuclear receptor subfamily 1 group I member 3 (Homo sapiens) (UniProt Q14994); assay: qHTS assay to identify small molecule agonists of the constitutive androstane receptor (CAR) signaling pathway (AID 1224839);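 also: HepG2 cells stably carrying human CAR and a CYP2B6 luciferase reporter; nearly all actives have a fitted effect of over 15% in size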
Summary of the method: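 Stable hCAR/CYP2B6-2.2kb HepG2 line in DMEM with 10% FBS; compounds (15 concentrations) and 0.75 uM PK11195 final, 24 h at 37 C/5% CO2, then ONE-Glo luminescence after 30 min.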

[7] = qHTS assay to identify small molecule antagonists of the estrogen related receptor signaling pathway with the pleiotropic PPARgamma coactivator (PGC) from Tox21 10K library - cell viability counter screen (AID 1224840; active = well fitted cell-killing curve with a large enough effect in the repeat runs, not every such curve was filed as active; also: nearly all actives have a fitted effect of over 40% in size)
Summary of the method: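 Viability counter screen, PGC/ERR cells: 17.5 h compound exposure at 37 C, CellTiter-Fluor fluorescence endpoint.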

[8] = qHTS assay to identify small molecule antagonists of the estrogen related receptor signaling pathway with the pleiotropic PPARgamma coactivator (PGC) from Tox21 10K library (AID 1224841; call rule not given here; also: actives are mostly falling curves and most rising ones were filed inactive; nearly all actives have a fitted effect of over 50% in size)
Summary of the method: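 In the PGC/ERR line, DMSO solutions of test chemicals are pin-delivered to 2,000 cells/well six hours after dispensing. Following eighteen hours' incubation, One-Glo reagent is added and luminescence recorded.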

[9] = qHTS assay to identify small molecule agonists of the estrogen related receptor signaling pathway with the pleiotropic PPARgamma coactivator (PGC) from Tox21 10K library (AID 1224842); also: nearly all actives have a fitted effect of over 15% in size
Summary of the method: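 Luminescence from One-Glo (30 min, room temperature) measured after PGC/ERR cells had 18 h at 37 C with pinned compound (23 nL in DMSO). Cells had been seeded at 2,000 per well and pre-incubated 6 h.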

[10] = target: Thyrotropin receptor (Homo sapiens) (UniProt P16473); assay: qHTS assay to identify small molecule agonists of the thyroid stimulating hormone receptor (TSHR) signaling pathway (AID 1224843; calls by dose curve; also: nearly all actives have a fitted effect of over 45% in size)
Summary of the method: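 Agonist activity read as cAMP rise via d2/cryptate HTRF competition, 1 h room-temperature detection, in HEK293 cells expressing TSHR. Fifteen-point titrations, each run in triplicate, with a 30 min room-temperature incubation beforehand.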

[11] = qHTS assay to identify small molecule agonists of the hypoxia (HIF-1) signaling pathway - cell viability counter screen (AID 1224844; calls by dose curve; also: nearly all actives have a fitted effect of over 50% in size)
Summary of the method: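 Same wells as the HIF-1 reporter screen; ME-180 cells carrying HRE-bla, 17 hr treatment at 37C; CellTiter-Glo luminescence read after 30 min at room temperature.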

[12] = qHTS assay to identify small molecule agonists of H2AX (AID 1224845; active = well fitted activation curve with a large enough effect in the signal ratio in the repeat runs, not every such curve was filed as active; the % refers to the signal ratio)
Summary of the method: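 Phospho-H2AX Ser139 measured by HTRF (ex 320 nm; em 665 and 620 nm) after 24 hr antibody incubation. Compounds, 15 concentrations, 0.76% DMSO, were applied to CHO-K1 cells for 3hr at 37C before lysis.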

[13] = qHTS assay to identify small molecule agonists of the hypoxia (HIF-1) signaling pathway (AID 1224846; active = well fitted activation curve with a large enough effect in the signal ratio in the repeat runs, not every such curve was filed as active; the % refers to the signal ratio)
Summary of the method: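 In ME-180 cells bearing an HRE-bla construct, 17 h treatment with DMSO-dissolved compounds at 37C was followed by CCF4-AM loading to quantify reporter induction.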

[14] = qHTS assay to identify small molecule agonists of H2AX - cell viability counter screen (AID 1224847; calls by dose curve; also: top concentration of the series differs between compounds; nearly all actives have a fitted effect of over 30% in size)
Summary of the method: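 Viability of CHO-K1 (wild type) cells after 3 hr compound exposure was measured by CellTiter-Glo luminescence.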

[15] = qHTS assay to identify small molecule antagonists of the estrogen related receptor (ERR) signaling pathway from Tox21 library (AID 1224848); also: nearly all actives have a fitted effect of over 50% in size
Summary of the method: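 Luciferase luminescence (ONE-Glo, 30 min room temperature) was the read-out. Cells of the NTP-supplied ERR line, 2,000 per well, were given 6 h at 37 C before compound addition in DMSO and 18 h exposure at 37 C.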

[16] = qHTS RealTime-Glo MT Cell Viability Assay in HepG2 cells - 24 hour (AID 1224867); also: nearly all actives have a fitted effect of over 50% in size
Summary of the method: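 Viability was tracked continuously by NanoLuc luminescence from prosubstrate reduced by living HepG2 cells, at successive time points over 40 h of compound exposure. Cells with reagent were preincubated 5 h at 37 °C before compound addition.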

[17] = qHTS RealTime-Glo MT Cell Viability Assay in HEK293 cells - 32 hour (AID 1224868)
Summary of the method: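 Viability tracked continuously by luminescence as live cells reduce a prosubstrate for NanoLuc; HEK293 cells preincubated 5 h, compound-treated at 37 C, and read at 0, 8, 16, 24, 32 and 40 h.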

[18] = A CellTox Green Cytotoxicity Assay to monitor cytotoxicity in HEK293 cells - 0 hour (AID 1224869); also: nearly all actives have a fitted effect of over 50% in size
Summary of the method: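 Homogeneous no-lysis format: HEK293 cell suspension mixed with CellTox Green reagent, seeded, incubated 5 h at 37 C/5% CO2, then dosed by pintool with compound in DMSO.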

[19] = qHTS assay to identify small molecule agonists of the estrogen related receptor (ERR) signaling pathway from Tox21 library (AID 1224849; calls by dose curve; also: nearly all actives have a fitted effect of over 15% in size); details: ERR reporter cell line, ONE-Glo luciferase, 18 h; at 92.4 µM (top of the series) unless noted
Summary of the method: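 Reporter cells (ERR, NTP source) treated with Tox21 10K compounds 18 h, 37 C. Readout: ONE-Glo luminescence, 30 min RT.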
% is scaled to controls: 0 for no effect and ±100 for the full control effect.

Sequence of Nuclear receptor subfamily 1 group I member 3 (Homo sapiens) (Q14994 whole entry, looked up): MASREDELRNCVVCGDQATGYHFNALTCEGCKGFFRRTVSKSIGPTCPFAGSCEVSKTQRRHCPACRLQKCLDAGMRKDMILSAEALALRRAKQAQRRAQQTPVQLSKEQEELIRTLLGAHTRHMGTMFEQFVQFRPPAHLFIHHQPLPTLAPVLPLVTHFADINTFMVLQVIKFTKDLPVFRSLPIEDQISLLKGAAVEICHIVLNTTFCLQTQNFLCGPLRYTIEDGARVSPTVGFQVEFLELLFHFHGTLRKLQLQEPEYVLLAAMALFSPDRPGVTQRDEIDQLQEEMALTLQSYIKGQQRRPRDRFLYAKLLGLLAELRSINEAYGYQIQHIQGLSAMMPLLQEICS
Sequence of Luciferin 4-monooxygenase (Photinus pyralis) (P08659 whole entry, looked up): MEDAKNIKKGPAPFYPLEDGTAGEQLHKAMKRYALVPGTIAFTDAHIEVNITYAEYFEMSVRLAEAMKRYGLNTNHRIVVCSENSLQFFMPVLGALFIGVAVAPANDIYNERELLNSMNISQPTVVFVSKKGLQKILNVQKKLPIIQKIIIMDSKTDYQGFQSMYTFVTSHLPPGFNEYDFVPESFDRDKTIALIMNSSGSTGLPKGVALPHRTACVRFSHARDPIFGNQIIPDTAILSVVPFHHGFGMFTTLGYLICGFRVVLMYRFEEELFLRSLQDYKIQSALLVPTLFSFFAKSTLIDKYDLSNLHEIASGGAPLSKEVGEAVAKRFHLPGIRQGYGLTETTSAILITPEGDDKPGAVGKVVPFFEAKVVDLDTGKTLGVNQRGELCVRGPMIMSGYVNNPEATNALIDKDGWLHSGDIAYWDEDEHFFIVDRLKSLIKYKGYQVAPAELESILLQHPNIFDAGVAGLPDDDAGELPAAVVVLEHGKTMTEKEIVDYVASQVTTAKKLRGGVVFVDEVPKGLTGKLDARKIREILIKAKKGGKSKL
Sequence of Thyrotropin receptor (Homo sapiens) (P16473 whole entry, looked up): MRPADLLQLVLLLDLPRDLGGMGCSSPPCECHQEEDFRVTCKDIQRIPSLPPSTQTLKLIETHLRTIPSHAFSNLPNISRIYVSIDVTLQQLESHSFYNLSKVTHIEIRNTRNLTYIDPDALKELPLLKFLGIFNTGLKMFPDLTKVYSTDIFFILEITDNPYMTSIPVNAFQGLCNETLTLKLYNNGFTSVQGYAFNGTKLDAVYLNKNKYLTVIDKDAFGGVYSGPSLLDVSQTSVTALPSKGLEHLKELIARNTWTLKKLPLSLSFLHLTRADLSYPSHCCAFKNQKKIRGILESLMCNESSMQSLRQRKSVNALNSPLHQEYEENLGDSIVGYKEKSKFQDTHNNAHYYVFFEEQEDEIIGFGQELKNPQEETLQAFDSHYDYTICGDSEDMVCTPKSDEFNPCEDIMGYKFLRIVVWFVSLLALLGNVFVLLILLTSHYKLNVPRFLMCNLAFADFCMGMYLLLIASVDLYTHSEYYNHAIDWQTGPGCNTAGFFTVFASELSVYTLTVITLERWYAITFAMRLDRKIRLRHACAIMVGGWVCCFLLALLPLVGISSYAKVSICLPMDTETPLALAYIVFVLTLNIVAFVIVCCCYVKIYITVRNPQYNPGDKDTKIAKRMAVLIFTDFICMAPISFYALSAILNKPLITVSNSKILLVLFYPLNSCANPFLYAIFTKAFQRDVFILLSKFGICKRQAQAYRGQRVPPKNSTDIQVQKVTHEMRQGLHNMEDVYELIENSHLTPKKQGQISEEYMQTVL

Cc1cccn2c(=O)c(-c3nnn[nH]3)cnc12
inactive: viability change, negative = cytotoxic [1] 0.715% [at 19 µM] | activity change, negative = inhibition [2] 1.24% [at 23.6 µM] | viability change, negative = cytotoxic [3] 10.1% [at 19 µM] | activity change, negative = cytotoxicity [4] -0.444% [at 19 µM] | activity, negative = inhibition [5] -0.816% [at 19 µM] | activation [6] 2.7% [at 19 µM] | viability change, negative = cytotoxic [7] 11.8% [at 19 µM] | activity, negative = inhibition [8] 13.5% [at 19 µM] | activation [9] 4.84% [at 19 µM] | Potency [10] | activity change, negative = cytotoxicity [11] -2.16% [at 15.8 µM] | outcome [12] | activation [13] -0.179% [at 15.8 µM] | Potency [14] | activity, negative = inhibition [15] 7.1% [at 19 µM] | activity change, negative = cytotoxicity [16] -2.42% [at 15.8 µM] | activity change, negative = cytotoxic [17] -0.452% [at 15.8 µM] | cytotoxicity [18] 3.94% [at 15.8 µM]

CC/C=C\CC/C=C/C(OCC)OCC
inactive: Potency [1] | Potency [2] | Potency [3] | Potency [4] | Potency [5] | Potency [6] | Potency [7] | Potency [8] | outcome [9] | Potency [10] | Potency [11] | outcome [12] | outcome [13] | Potency [14] | Potency [15] | Potency [16] | Potency [17] | Potency [18]

CC(C)=CCCC(C)CC(=O)O (stereo not given)
inactive: Potency [1] | Potency [2] | Potency [3] | Potency [4] | Potency [5] | Potency [6] | Potency [7] | Potency [8] | outcome [9] | Potency [10] | Potency [11] | outcome [12] | outcome [13] | Potency [14] | Potency [15] | activity change, positive = activation [19] 3.83% | Potency [16] | Potency [17] | Potency [18]

CN(C)CCCNCCCN(C)C
inactive: Potency [1] | Potency [2] | Potency [3] | Potency [4] | Potency [5] | Potency [6] | Potency [7] | Potency [8] | outcome [9] | Potency [10] | Potency [11] | outcome [12] | outcome [13] | Potency [14] | Potency [15] | activity change, positive = activation [19] -4.23% | Potency [16] | Potency [17] | Potency [18]

OCCOc1ccc(OCCO)cc1
inactive: Potency [1] | Potency [2] | Potency [3] | Potency [4] | Potency [5] | Potency [6] | Potency [7] | Potency [8] | outcome [9] | Potency [10] | Potency [11] | outcome [12] | outcome [13] | Potency [14] | Potency [15] | activity change, positive = activation [19] 2.76% | Potency [16] | Potency [17] | Potency [18]

C=COCC1CCC(CO)CC1 (stereo not given)
inactive: Potency [1] | Potency [2] | Potency [3] | Potency [4] | Potency [5] | Potency [6] | Potency [7] | Potency [8] | outcome [9] | Potency [10] | Potency [11] | outcome [12] | outcome [13] | Potency [14] | Potency [15] | Potency [16] | Potency [17] | Potency [18]

Cc1ccc(Cl)cc1Cl
inactive: Potency [1] | Potency [2] | Potency [3] | Potency [4] | Potency [5] | Potency [6] | Potency [7] | Potency [8] | outcome [9] | Potency [10] | Potency [11] | outcome [12] | outcome [13] | Potency [14] | Potency [15] | activity change, positive = activation [19] -0.115% | Potency [16] | Potency [17] | Potency [18]

Nc1c[n+](N2CCOCC2)no1
inactive: Potency [1] | Potency [2] | Potency [3] | Potency [4] | Potency [5] | Potency [6] | Potency [7] | Potency [8] | outcome [9] | Potency [10] | Potency [11] | outcome [12] | outcome [13] | Potency [14] | Potency [15] | activity change, positive = activation [19] 0.251% [at 42.5 µM] | Potency [16] | Potency [17] | Potency [18]

CCCN1CCCC[C@H]1C(=O)Nc1c(C)cccc1C
inactive: Potency [1] | Potency [2] | Potency [3] | Potency [4] | Potency [5] | Potency [6] | Potency [7] | Potency [8] | outcome [9] | Potency [10] | Potency [11] | outcome [12] | outcome [13] | Potency [14] | Potency [15] | activity change, positive = activation [19] 6.18% [at 42.5 µM] | Potency [16] | Potency [17] | Potency [18]

NS(=O)(=O)c1ccccc1Cl
inactive: Potency [1] | Potency [2] | Potency [3] | Potency [4] | Potency [5] | Potency [6] | Potency [7] | Potency [8] | outcome [9] | Potency [10] | Potency [11] | outcome [12] | outcome [13] | Potency [14] | Potency [15] | activity change, positive = activation [19] 2.78% | Potency [16] | Potency [17] | Potency [18]

O=C(O)COc1nn(Cc2ccccc2)c2ccccc12
inactive: Potency [1] | Potency [2] | Potency [3] | Potency [4] | Potency [5] | Potency [6] | Potency [7] | Potency [8] | outcome [9] | Potency [10] | Potency [11] | outcome [12] | outcome [13] | Potency [14] | Potency [15] | activity change, positive = activation [19] 0.25% [at 42.5 µM] | Potency [16] | Potency [17] | Potency [18]

CCCCCCCCCCCCCC=O
inactive: viability change, negative = cytotoxic [1] 1.13% [at 8.39 µM] | activity change, negative = inhibition [2] 3.28% [at 10.5 µM] | viability change, negative = cytotoxic [3] -0.0726% [at 8.39 µM] | activity change, negative = cytotoxicity [4] 6.66% [at 8.39 µM] | activity, negative = inhibition [5] -13.4% [at 8.39 µM] | activation [6] -0.0217% [at 8.39 µM] | viability change, negative = cytotoxic [7] 5.18% [at 8.39 µM] | activity, negative = inhibition [8] 11.8% [at 8.39 µM] | activation [9] -0.504% [at 8.39 µM] | activation [10] 4.61% [at 8.39 µM] | activity change, negative = cytotoxicity [11] 0.368% [at 6.97 µM] | activation (H2AX phosphorylation) [12] -4.49% [at 14 µM] | activation [13] -0.206% [at 7.01 µM] | activity change, negative = cytotoxicity [14] 0.845% [at 14 µM] | activity, negative = inhibition [15] -0.715% [at 8.39 µM] | activity change, positive = activation [19] -0.514% [at 8.39 µM] | activity change, negative = cytotoxicity [16] -6.68% [at 6.97 µM] | activity change, negative = cytotoxic [17] 5.71% [at 6.97 µM] | cytotoxicity [18] -4.46% [at 6.97 µM]
